Targets with a hit are over-represented here; the source holds about 7,900 in all. About 0.6% of all pairs of compound and target were hits. Values without a mark were called inactive.

Chain of UniProt Q9NZN4 (Q9NZN4 whole entry, looked up): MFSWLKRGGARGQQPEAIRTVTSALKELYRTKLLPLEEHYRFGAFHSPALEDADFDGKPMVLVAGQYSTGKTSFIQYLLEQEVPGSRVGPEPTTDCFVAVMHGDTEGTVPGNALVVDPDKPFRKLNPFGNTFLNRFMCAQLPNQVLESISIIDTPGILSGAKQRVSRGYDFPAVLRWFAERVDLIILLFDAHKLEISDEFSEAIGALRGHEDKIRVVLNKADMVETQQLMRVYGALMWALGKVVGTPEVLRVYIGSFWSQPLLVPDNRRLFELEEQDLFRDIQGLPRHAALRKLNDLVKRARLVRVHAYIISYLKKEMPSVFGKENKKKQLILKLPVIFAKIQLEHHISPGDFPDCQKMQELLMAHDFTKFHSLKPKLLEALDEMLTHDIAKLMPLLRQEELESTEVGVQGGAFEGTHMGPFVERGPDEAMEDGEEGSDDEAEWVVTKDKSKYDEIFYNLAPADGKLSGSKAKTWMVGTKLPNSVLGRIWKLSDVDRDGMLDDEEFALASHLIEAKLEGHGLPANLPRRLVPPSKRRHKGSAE
Chain of UniProt Q8N128 (Q8N128 whole entry, looked up): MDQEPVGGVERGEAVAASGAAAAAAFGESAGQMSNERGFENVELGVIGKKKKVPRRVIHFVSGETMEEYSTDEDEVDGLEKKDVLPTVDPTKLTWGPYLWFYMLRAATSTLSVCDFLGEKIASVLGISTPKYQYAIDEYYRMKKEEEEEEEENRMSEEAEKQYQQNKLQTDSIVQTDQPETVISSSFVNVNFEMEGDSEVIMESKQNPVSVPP
Chain of UniProt Q5W0V3 (Q5W0V3 whole entry, looked up): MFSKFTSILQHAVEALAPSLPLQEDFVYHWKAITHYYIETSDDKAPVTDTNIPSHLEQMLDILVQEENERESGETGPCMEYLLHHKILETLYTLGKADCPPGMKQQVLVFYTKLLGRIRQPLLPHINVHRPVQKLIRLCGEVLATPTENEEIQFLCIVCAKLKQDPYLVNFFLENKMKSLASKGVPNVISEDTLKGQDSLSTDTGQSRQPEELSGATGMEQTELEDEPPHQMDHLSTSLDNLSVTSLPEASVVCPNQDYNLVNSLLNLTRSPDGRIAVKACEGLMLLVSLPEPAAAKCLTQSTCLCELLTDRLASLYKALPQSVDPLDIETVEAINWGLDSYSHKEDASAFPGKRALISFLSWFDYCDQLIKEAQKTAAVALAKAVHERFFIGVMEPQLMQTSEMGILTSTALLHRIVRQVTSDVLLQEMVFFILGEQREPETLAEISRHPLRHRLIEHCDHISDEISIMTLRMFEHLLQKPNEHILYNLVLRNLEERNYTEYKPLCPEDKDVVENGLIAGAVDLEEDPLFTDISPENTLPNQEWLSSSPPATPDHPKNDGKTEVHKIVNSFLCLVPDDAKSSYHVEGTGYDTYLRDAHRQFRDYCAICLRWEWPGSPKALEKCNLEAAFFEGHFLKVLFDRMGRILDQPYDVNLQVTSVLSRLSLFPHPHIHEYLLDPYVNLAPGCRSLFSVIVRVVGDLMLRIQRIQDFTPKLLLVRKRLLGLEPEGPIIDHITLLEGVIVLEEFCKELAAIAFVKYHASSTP
Chain of UniProt Q6V1X1 (Q6V1X1 whole entry, looked up): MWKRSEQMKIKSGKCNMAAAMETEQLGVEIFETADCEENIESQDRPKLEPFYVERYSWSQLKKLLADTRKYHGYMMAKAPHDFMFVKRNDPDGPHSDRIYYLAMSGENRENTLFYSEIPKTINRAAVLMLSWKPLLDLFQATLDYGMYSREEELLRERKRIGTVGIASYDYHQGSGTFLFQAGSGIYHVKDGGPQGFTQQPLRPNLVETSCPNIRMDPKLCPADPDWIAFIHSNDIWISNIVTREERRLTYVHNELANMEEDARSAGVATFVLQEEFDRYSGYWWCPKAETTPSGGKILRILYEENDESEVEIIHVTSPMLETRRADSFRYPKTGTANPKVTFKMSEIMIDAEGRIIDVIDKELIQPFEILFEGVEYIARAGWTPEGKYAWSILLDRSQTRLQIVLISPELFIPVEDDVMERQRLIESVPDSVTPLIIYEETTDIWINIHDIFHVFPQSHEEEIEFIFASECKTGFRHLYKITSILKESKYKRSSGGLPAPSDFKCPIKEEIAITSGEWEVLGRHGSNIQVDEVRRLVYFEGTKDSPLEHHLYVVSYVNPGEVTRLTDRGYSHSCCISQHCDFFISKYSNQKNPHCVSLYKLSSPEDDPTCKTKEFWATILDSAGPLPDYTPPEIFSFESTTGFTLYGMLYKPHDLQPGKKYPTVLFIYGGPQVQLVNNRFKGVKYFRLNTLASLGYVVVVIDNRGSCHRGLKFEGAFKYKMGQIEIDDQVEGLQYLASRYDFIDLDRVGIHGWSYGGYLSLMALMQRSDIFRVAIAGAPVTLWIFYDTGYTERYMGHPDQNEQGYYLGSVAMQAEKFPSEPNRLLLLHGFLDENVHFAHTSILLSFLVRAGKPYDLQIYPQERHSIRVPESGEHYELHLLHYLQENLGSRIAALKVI
Chain of UniProt Q9H2U1 (Q9H2U1 whole entry, looked up): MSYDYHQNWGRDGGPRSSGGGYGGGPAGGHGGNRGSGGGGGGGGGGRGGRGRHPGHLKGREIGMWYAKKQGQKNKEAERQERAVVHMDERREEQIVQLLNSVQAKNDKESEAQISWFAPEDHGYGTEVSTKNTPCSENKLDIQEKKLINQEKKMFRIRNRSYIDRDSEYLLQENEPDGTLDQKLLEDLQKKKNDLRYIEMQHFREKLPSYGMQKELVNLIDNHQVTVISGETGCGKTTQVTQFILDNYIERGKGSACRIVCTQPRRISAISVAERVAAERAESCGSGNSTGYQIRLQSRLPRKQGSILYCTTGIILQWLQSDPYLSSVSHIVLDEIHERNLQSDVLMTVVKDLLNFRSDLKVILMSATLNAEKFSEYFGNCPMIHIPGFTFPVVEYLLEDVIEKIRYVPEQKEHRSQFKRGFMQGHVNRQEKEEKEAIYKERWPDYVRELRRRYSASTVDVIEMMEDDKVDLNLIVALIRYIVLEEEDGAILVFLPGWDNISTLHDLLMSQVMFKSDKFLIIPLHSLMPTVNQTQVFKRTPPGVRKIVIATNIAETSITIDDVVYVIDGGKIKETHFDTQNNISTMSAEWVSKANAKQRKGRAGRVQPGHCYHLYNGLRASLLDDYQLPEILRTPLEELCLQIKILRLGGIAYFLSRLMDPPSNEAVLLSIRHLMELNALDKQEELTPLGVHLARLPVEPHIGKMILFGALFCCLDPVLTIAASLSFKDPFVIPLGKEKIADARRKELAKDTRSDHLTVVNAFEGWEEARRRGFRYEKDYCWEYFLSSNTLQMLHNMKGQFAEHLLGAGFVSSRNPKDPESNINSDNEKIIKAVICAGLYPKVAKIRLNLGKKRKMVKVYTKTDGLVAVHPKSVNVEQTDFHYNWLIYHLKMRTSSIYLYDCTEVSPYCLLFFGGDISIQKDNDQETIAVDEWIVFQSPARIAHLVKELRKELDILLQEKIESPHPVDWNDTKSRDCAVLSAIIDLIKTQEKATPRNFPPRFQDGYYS
Chain of UniProt Q14118 (Q14118 whole entry, looked up): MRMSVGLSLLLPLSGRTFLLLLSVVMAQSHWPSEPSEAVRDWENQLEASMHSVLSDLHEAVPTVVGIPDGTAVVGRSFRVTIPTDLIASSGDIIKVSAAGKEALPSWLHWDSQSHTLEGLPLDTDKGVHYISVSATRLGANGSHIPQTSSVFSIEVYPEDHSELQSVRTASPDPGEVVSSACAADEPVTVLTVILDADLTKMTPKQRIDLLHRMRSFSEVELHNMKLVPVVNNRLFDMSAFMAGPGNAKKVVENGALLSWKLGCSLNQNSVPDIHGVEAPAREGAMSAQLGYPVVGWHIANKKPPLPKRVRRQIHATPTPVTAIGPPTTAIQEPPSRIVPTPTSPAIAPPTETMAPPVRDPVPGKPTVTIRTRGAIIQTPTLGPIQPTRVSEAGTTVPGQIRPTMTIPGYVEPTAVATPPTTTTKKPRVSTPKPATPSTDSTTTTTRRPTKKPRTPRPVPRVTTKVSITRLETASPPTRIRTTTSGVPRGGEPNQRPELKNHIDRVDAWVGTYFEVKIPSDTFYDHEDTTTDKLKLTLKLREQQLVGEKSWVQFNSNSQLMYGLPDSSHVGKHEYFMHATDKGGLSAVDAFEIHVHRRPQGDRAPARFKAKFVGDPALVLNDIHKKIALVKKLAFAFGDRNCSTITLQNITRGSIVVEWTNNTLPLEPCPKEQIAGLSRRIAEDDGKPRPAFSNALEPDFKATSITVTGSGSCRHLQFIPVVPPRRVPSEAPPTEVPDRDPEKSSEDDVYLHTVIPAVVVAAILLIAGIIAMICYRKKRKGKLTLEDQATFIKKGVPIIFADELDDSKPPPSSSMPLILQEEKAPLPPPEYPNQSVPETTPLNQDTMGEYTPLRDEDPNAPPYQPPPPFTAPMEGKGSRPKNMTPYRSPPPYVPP
Chain of UniProt Q9UK59 (Q9UK59 whole entry, looked up): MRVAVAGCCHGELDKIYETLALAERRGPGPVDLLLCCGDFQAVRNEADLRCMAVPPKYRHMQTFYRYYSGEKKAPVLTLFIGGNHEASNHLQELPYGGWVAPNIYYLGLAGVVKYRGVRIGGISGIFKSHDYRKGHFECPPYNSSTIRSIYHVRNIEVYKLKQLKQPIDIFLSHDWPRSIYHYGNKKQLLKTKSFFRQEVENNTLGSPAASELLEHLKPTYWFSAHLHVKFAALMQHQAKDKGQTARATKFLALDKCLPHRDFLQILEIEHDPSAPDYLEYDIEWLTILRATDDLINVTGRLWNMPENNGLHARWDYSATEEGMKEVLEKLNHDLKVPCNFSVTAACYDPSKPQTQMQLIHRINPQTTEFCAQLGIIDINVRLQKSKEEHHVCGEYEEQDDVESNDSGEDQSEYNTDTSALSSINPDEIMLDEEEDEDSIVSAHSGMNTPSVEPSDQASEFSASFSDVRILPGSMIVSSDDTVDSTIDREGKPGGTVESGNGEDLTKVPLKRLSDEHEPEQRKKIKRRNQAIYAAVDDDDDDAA
Chain of UniProt O60888 (O60888 whole entry, looked up): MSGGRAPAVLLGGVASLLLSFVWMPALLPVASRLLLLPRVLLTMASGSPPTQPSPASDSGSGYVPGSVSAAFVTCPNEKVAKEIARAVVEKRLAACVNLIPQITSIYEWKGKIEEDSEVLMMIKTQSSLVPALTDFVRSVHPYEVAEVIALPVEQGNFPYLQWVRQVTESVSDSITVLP

Compound in the first assay: Cc1cc(Nc2cc(CN3CCOCC3)c3nc(C)c(Cc4ccc(Cl)cc4F)n3n2)n[nH]1 [gandotinib]
The experiment in a line: log2 fold change, soluble protein after heating vs DMSO (PISA); higher = thermal stabilisation; K562 cells, 10 uM, 30 min; active = over 0.2 and 3.5 SD of the protein, either way, in both replicates (recomputed). In outline:
(§1)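 Quantification of soluble protein used TMTpro 16plex LC-MS/MS, with channel sums equalised. Samples were the supernatant after 21,000xg for 90 min of pooled aliquots from K562 cells (2×10^6 cells/mL) treated with 10 μM compound for 30 min, heated for 3 min over 48°C-58°C, and extracted in PBS with 0.5% NP-40 at 4°C. Values, from duplicates, describe thermal stability against control samples on a log2 fold-change scale.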
On to CYBA (UniProt P13498), for which the log2 fold change is -0.231.
Take FADS1, A0A0A0MR51: the log2 fold change is 0.434 (active).
Regarding DPP8 (UniProt Q6V1X1), the log2 fold change was -0.038.
Same read-out and setting: to DDB1 (UniProt Q16531) belongs -0.028.
In the case of CUX1 isoform 3 (UniProt P39880), the log2 fold change is -0.048.
On to EHBP1L1 (UniProt Q8N3D4), for which the log2 fold change is -0.206.
Still for that read-out and setting: as for EXOC7 (UniProt Q9UPT5), the figure is -0.122.
Same read-out and setting: as for DHX36 (UniProt Q9H2U1), the figure is 0.069.
Regarding DBR1 (UniProt Q9UK59), the log2 fold change was 0.003.
In the case of ERLIN2 (UniProt O94905), the log2 fold change is -0.044.
Take DAG1 (UniProt Q14118): the log2 fold change is -0.006.
Still for that read-out and setting: to EFL1 (UniProt Q7Z2Z2) belongs -0.056; to DHRS3 (UniProt O75911), -0.027; to FAM160B1 (UniProt Q5W0V3), -0.217.
For EHD2 (UniProt Q9NZN4), the log2 fold change was -0.028.
On to DTWD1 (UniProt Q8N5C7), for which the log2 fold change is 0.098.
Still for that read-out and setting: as for FAM177A1 isoform 2 (UniProt Q8N128), the figure is -0.102.

Compound in the next assay: Cc1cc(Nc2cc(N3CCN(C)CC3)nc(Sc3ccc(NC(=O)C4CC4)cc3)n2)n[nH]1 [tozasertib]
The assay is described as above. In outline:
as §1
For the target DNAJB12 (UniProt Q9NXW2), the log2 fold change is -0.001.
On to DHFR (UniProt P00374), for which the log2 fold change is -0.151.
In the case of DFFB (UniProt O76075), the log2 fold change was -0.123.
On the same count and under the same terms, to EXOC5 (UniProt O00471) belongs 0.014; to DCTPP1 (UniProt Q9H773), 0.024; to DHX40 (UniProt Q8IX18), -0.089.
EOGT (UniProt Q5NDL2): the log2 fold change is -0.05.
For the target DHCR7 (UniProt Q9UBM7), the log2 fold change was -0.055.
Still for that read-out and setting: as for CUTA isoform 2 (UniProt O60888), the figure is -0.05.
On the same count and under the same terms, to ERLIN1 (UniProt O75477) belongs 0.025; to EXOC1 (UniProt Q9NV70), -0.016.
CUX1 isoform 2 (UniProt Q13948): the log2 fold change is -0.029.
Same read-out and setting: as for DNM2 (UniProt P50570), the figure is -0.071; as for DHRS7B (UniProt Q6IAN0), 0.033.
With DIP2A (UniProt Q14689), the log2 fold change was -0.077.
Consider FAM114A2 (UniProt Q9NRY5), for which the log2 fold change is 0.002.
Take FAF2 (UniProt Q96CS3): the log2 fold change is 0.016.
For the target ECH1 (UniProt Q13011), the log2 fold change was 0.434 (active).
On the same count and under the same terms, to DDOST (UniProt P39656) belongs 0.022; to DCAF6 isoform 3 (UniProt Q58WW2), -0.034; to DHCR24 (UniProt Q15392), 0.276.
Regarding DNAH11 (UniProt Q96DT5), the log2 fold change was -0.165.
As for DCAF13 (UniProt Q9NV06), the log2 fold change is 0.007.
Consider CYBA (UniProt P13498), for which the log2 fold change is -0.043.
Consider FADS1, A0A0A0MR51, for which the log2 fold change was -0.011.
In the case of DPP8 (UniProt Q6V1X1), the log2 fold change was -0.027.
DDB1 (UniProt Q16531): the log2 fold change was -0.013.
Same read-out and setting: as for CUX1 isoform 3 (UniProt P39880), the figure is 0.029; as for EHBP1L1 (UniProt Q8N3D4), 0.067; as for EXOC7 (UniProt Q9UPT5), 0.027.
DHX36 (UniProt Q9H2U1): the log2 fold change is -0.047.
With DBR1 (UniProt Q9UK59), the log2 fold change is -0.051.
On the same count and under the same terms, to ERLIN2 (UniProt O94905) belongs 0.009; to DAG1 (UniProt Q14118), -0.084.
With EFL1 (UniProt Q7Z2Z2), the log2 fold change was -0.009.
Same read-out and setting: as for DHRS3 (UniProt O75911), the figure is -0.089; as for FAM160B1 (UniProt Q5W0V3), 0.003.
Consider EHD2 (UniProt Q9NZN4), for which the log2 fold change is -0.003.
As for DTWD1 (UniProt Q8N5C7), the log2 fold change was 0.029.
As to FAM177A1 isoform 2 (UniProt Q8N128), the log2 fold change was -0.072.

Compound in another assay: Cc1cc(SCc2sc(-c3ccc(C(F)(F)F)cc3)nc2C)ccc1OCC(=O)O
The assay is described as above. In outline: as §1
In the case of DNAJB12 (UniProt Q9NXW2), the log2 fold change is 0.097.
Consider DHFR (UniProt P00374), for which the log2 fold change was 0.048.
Take DFFB (UniProt O76075): the log2 fold change was -0.012.
In the case of EXOC5 (UniProt O00471), the log2 fold change is 0.101.
Regarding DCTPP1 (UniProt Q9H773), the log2 fold change was -0.064.
Consider DHX40 (UniProt Q8IX18), for which the log2 fold change was 0.01.
As to EOGT (UniProt Q5NDL2), the log2 fold change was -0.137.
For DHCR7 (UniProt Q9UBM7), the log2 fold change was 0.051.
On to CUTA isoform 2 (UniProt O60888), for which the log2 fold change is -0.049.
ERLIN1 (UniProt O75477): the log2 fold change was 0.148.
On the same count and under the same terms, to EXOC1 (UniProt Q9NV70) belongs 0.067; to CUX1 isoform 2 (UniProt Q13948), 0.002; to DNM2 (UniProt P50570), 0.039.
DHRS7B (UniProt Q6IAN0): the log2 fold change is 0.105.
In the case of DIP2A (UniProt Q14689), the log2 fold change was 0.081.
In the case of FAM114A2 (UniProt Q9NRY5), the log2 fold change is 0.011.
Regarding FAF2 (UniProt Q96CS3), the log2 fold change was 0.059.
In the case of ECH1 (UniProt Q13011), the log2 fold change was -0.008.
For the target DDOST (UniProt P39656), the log2 fold change is -0.016.
Consider DCAF6 isoform 3 (UniProt Q58WW2), for which the log2 fold change was -0.058.
Still for that read-out and setting: to DHCR24 (UniProt Q15392) belongs -0.063; to DNAH11 (UniProt Q96DT5), -0.069.
Turning to DCAF13 (UniProt Q9NV06), the log2 fold change is -0.033.
As to CYBA (UniProt P13498), the log2 fold change was 0.04.
Take FADS1, A0A0A0MR51: the log2 fold change was -0.007.
Take DPP8 (UniProt Q6V1X1): the log2 fold change was 0.006.
Take DDB1 (UniProt Q16531): the log2 fold change was -0.037.
On the same count and under the same terms, to CUX1 isoform 3 (UniProt P39880) belongs -0.026; to EHBP1L1 (UniProt Q8N3D4), 0.115.
Consider EXOC7 (UniProt Q9UPT5), for which the log2 fold change was 0.05.
As for DHX36 (UniProt Q9H2U1), the log2 fold change was 0.045.
As for DBR1 (UniProt Q9UK59), the log2 fold change is 0.01.
In the case of ERLIN2 (UniProt O94905), the log2 fold change is 0.155.
Turning to DAG1 (UniProt Q14118), the log2 fold change was -0.032.
Still for that read-out and setting: as for EFL1 (UniProt Q7Z2Z2), the figure is 0.029; as for DHRS3 (UniProt O75911), -0.049.
On to FAM160B1 (UniProt Q5W0V3), for which the log2 fold change was 0.049.
As to EHD2 (UniProt Q9NZN4), the log2 fold change was 0.002.
Consider DTWD1 (UniProt Q8N5C7), for which the log2 fold change was 0.012.
On the same count and under the same terms, as for FAM177A1 isoform 2 (UniProt Q8N128), the figure is -0.027.
